From PubChem BioAssay AID588591 (National Center for Advancing Translational Sciences (NCATS), 2011)
Where “and” joins values, the source holds several entries; their conditions need not be identical. Equal entries are not always repeated. Out of some 390,000 compounds screened, about 4,700 (1.2%) were called active. Not shown: some 4% with an inconclusive outcome. Calls follow the shape of the dose curve; as a rule, active = well fitted inhibition curve with a large enough effect; inconclusive = small, poorly fitted or top-dose-only effect, or another doubt; inactive = no such curve, though single readings can be large or run the other way. Only a selection was taken, and actives are over-represented in it overall. Where a structure was tested more than once in an assay, its records may differ in their call.

biological target: DNA polymerase eta (Homo sapiens) (UniProt Q9Y253); test: qHTS for Inhibitors of Polymerase Eta; conditions: recombinant Pol eta, fluorescent DNA replication assay; series mostly up to 114 µM; activity change, negative = inhibition: at the top concentration
Sequence (Q9Y253 whole entry, looked up): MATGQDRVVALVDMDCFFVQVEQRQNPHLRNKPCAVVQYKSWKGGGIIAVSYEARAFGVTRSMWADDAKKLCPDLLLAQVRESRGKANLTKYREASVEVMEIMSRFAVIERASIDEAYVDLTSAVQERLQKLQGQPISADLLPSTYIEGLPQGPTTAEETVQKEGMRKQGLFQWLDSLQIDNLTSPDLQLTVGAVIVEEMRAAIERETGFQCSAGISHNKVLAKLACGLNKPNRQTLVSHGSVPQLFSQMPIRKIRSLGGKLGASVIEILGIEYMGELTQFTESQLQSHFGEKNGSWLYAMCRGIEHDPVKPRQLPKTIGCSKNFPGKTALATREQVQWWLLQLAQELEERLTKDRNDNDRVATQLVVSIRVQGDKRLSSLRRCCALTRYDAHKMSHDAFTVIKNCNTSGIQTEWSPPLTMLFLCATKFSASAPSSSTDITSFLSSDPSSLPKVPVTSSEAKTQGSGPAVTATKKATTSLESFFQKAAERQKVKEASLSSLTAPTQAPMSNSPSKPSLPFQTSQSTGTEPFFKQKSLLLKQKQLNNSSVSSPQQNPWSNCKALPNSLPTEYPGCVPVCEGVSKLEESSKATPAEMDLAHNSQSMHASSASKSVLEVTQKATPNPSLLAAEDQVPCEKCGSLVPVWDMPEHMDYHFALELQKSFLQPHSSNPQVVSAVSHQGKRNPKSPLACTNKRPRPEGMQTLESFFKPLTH
Procedure, shortened: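 Pol eta (10 nM) was preincubated with compounds for 15 min at room temperature, after which fluorescent replication substrate (50 nM final) was added to start the reaction. Fluorescence was read kinetically at 0 and 10 min.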
% is scaled to controls: 0 for no effect and ±100 for the full control effect; potency is read from the fitted curve at half-maximal effect.

Structure (SMILES)	activity change, negative = inhibition	Potency
COc1ccc(S(=O)(=O)c2c(Nc3ccc(C)cc3)sc(C(=O)c3ccc(C)cc3)c2N)cc1	-1.29% (inactive)	–
CC(=O)c1ccc(S(=O)(=O)Nc2ccc(-c3ccc4nncn4n3)cc2)cc1	–	20 µM (active)
Cc1ccc(-c2cc(C(=O)NN)n[nH]2)o1	0.265% (inactive)	–
CCOC(=O)CSC1=Nc2ccccc2C2=NC(CCC(=O)NCc3ccc(F)cc3)C(=O)N12 (stereo unspecified)	3.45% (inactive)	–
Clc1ccc(CSc2nncn3c2cc2occc23)cc1	-28.9% (inactive)	–
Cc1ccc2cc(/C=N/Nc3ccc(C(=O)O)cc3)c(Cl)nc2c1	–	50.1 µM (active)
COc1cccc2c1cc1c(=O)n(CC(=O)N3CCN(c4cccc(Cl)c4)CC3)nc(C)n12	11.2% (inactive)	–
CCOCCc1c(O)nc(SCC(=O)NCc2ccco2)[nH]c1=O	–	15.8 µM (active)
CCC(CC)c1nn2cc(-c3ccccc3)nc2s1	-11.7% (inactive)	–
COc1ccc(OC)c(NC(=O)/C=C/c2ccc(C)o2)c1	-18.9% (inactive)	–
COC(=O)C1=C(C)NC2=C(C(=O)c3ccccc32)C1c1ccc(-c2ccc(C(=O)O)cc2)o1 (stereo unspecified)	–	31.6 µM (active)
COc1ccc(NC(=O)CCNS(=O)(=O)c2ccc3c(c2)CCCC(=O)N3)cc1Cl	-2.43% (inactive)	–
CC(C)c1ccc(Nc2nnc(SCC(=O)c3nnc(-c4ccccc4)o3)s2)cc1	–	15.8 µM (active)
CCOc1ccccc1Nc1nnc(SCc2ccc(C(=O)OC)o2)s1	-21% (inactive)	–
CC(C)C[C@H](NC(=O)[C@H](O)[C@H](N)Cc1ccccc1)C(=O)O	-3.39% [at 57.1 µM] (inactive)	–
COc1ccc(C(=O)Nc2onc3c2CCCC3)cc1	-17.3% (inactive)	–
CCCn1c(=O)c2[nH]c(-c3ccc(OCC(=O)NCCN)cc3)nc2n(CCC)c1=O	-4.39% [at 57.1 µM] (inactive)	–
Cc1cccc2nc(-c3ccc(Cl)s3)c(Nc3ccc4c(c3)OCCO4)n12	-5.2% (inactive)	–
Cc1ccc(-n2c(=O)c3cccnc3n2CC(=O)Nc2ccccc2C(F)(F)F)cc1C	-2.51% (inactive)	–
Cc1cccc(-n2ncc(C(=O)N3CCc4ccccc4C3)c2C2CCN(C(=O)OC(C)(C)C)CC2)c1	-14.8% (inactive)	–
CCc1ccc(CNCc2c(C(=O)O)n(Cc3ccc(F)cc3Cl)c3cc(OC)ccc23)cc1	-19.3% (inactive)	–
Cc1ccc(N(Cc2cc(=O)[nH]c3ccccc23)C(=O)CCl)cc1	–	56.2 µM (active)
COc1cc(NC(=O)CCn2nc(C)cc2C)cc(OC)c1OC	-19.7% (inactive)	–

Structure (SMILES)	activity change, negative = inhibition	Potency
COc1ccc2[nH]c3c(C)c4cc[n+](C)cc4c(C)c3c2c1	–	1.12 µM (active)
CCOC(=O)C1=C(c2ccccc2)NC(=O)NC1c1cc(OC)c(OC)cc1OC (stereo unspecified)	5.55% (inactive)	–
COC(=O)c1ccc(NC(=O)c2cccc3c2C(=O)N(C2CCCCC2)C3)cc1	-16.9% (inactive)	–
O=C(Nc1ccc(S(=O)(=O)Nc2nccs2)cc1)c1cc(-c2ccncc2)nc2ccccc12	–	12.6 µM (active)
COc1ccc(CCNc2nc3c(-c4cccc(F)c4)nnn3c3ccccc23)cc1OC	-6.17% (inactive)	–
Cc1cccc(NC(=O)CSc2nc(-c3ccco3)cc(C(F)(F)F)n2)c1C	1.4% (inactive)	–
C/C(=N\Nc1cccc(C(=O)O)c1)c1ccc2c(c1)Nc1ccccc1S2	–	20 µM (active)
Cc1ccc(C(=O)NCCSc2c(C)[nH]c3ccccc23)cc1C	-23.4% (inactive)	–
O=C(COC(=O)c1ccc([N+](=O)[O-])o1)NC12CC3CC(CC(C3)C1)C2	–	79.4 µM (active)
Cn1c(=O)c2c(nc(Oc3ccc(C#N)cc3)n2Cc2ccc(Cl)cc2Cl)n(C)c1=O	-8.3% (inactive)	–
CC(=O)Nc1ccc2c3c(ccc([N+](=O)[O-])c13)CC2	-2.36% (inactive)	–
COc1ccc(CCNC(=O)CSc2nc(-c3ccc(OC)c(OC)c3)ccc2C#N)cc1	-16.6% (inactive)	–
CCOC(=O)c1ccc(NC(=O)c2csc3c2CCCCC3)cc1	-10.6% (inactive)	–
CCSC1=C(C#N)C(=O)n2c1cc1c2CCCC1	–	12.6 µM (active)
COc1ccc(OC)c2sc(N3CCN(C(=O)C4COc5ccccc5O4)CC3)nc12 (stereo unspecified)	-5.77% (inactive)	–
Cc1ccccc1NC(=O)Cn1c(=O)n(CC2CCC(C(=O)NCCc3ccccc3)CC2)c(=O)c2ccccc21 (stereo unspecified)	-0.383% (inactive)	–
O=C(c1ccc(NS(=O)(=O)c2ccc3[nH]c(=O)[nH]c3c2)cc1)N1CCCCC1	7.85% (inactive)	–
Cc1c(Cl)cnc(NC(=O)COC(=O)C2CCCC2)c1Cl	–	35.5 µM (active)
Cc1ccc2c(c1)-c1c(cnn1CC(=O)Nc1ccccc1C#N)CO2	-20.4% (inactive)	–
Cc1c(C(=O)Nc2ccccn2)oc2ccc(Br)cc12	–	39.8 µM (active)
CC(=O)c1ccc(NC(=O)CCc2nnc3ccc(NCc4ccco4)nn23)cc1	-3.8% (inactive)	–
C=CCNC(=S)N1CCN(CCN=Cc2c(C)[nH]n(-c3ccc([N+](=O)[O-])cc3)c2=O)CC1	-6.99% (inactive)	–
Cc1cccc(C)c1-n1ncc(C(=O)NCCCN2CCCCC2)c1C1CCN(C(=O)OC(C)(C)C)CC1	-12.6% (inactive)	–

Structure (SMILES)	activity change, negative = inhibition	Potency
Cc1nc2ccc(S(=O)(=O)N(CC(=O)Nc3ccc(F)cc3)Cc3ccccc3)cc2s1	-16.1% (inactive)	–
O=C(CCc1ccccc1)NCCc1cccs1	-16.9% (inactive)	–
COc1cccc(NC(=O)CSc2cc(=O)n(C)c3ccc(Cl)cc23)c1	-11.1% (inactive)	–
O=C(c1ccc(O)cc1)c1ccc(C(=O)O)c(C(=O)O)c1	–	39.8 µM (active)
COc1ccc(CNC(=O)CCC(=O)Nc2nnc(C(C)C)s2)cc1	-6.93% (inactive)	–
Cc1ccc(F)cc1NC(=O)CCSc1nc(-c2ccco2)cc(C(F)(F)F)n1	-4.06% (inactive)	–
CCCNC(=O)c1ccc2c(c1)ncn2-c1ccc(C)cc1C	8.94% (inactive)	–
CN(Cc1ccccc1)C(=O)c1cn(C)c2ccc(S(=O)(=O)N3CCCCC3)cc2c1=O	-6.85% (inactive)	–
COC(=O)c1ccc2c(c1)N(CC(=O)Nc1ccc(C)c(C)c1)C(=O)c1ccccc1S2	-15.5% (inactive)	–
CCN(CC)c1nn2c(=O)c(C(=O)NCCc3ccccc3)cnc2s1	3.4% (inactive)	–
Nc1ccc2c(c1)C(=Cc1cccnc1)c1ccccc1-2	-16% (inactive)	–
Cc1oc2ccc(O)c(CN3CCOCC3)c2c1C(=O)Nc1cccc(Cl)c1C	-14.5% (inactive)	–
CCc1cc(C(=O)Nc2nnc(C3CC3)s2)sc1C	–	50.1 µM (active)
COc1ccc(NC(=O)c2sc3nc[nH]c(=O)c3c2C)cc1	-4.88% (inactive)	–
CCOc1ccccc1NC(=O)CCn1cnnn1	-19.3% (inactive)	–
Cc1noc(C)c1NC(=O)Nc1ccc2c(c1)C(=O)N([C@H](C)CO)C[C@H](C)[C@@H](CN(C)C(=O)Nc1ccc(C(F)(F)F)cc1)O2	-7.85% (inactive)	–
COc1ccc(Cn2c(C(=O)O)c(CNCCc3cccs3)c3ccc(OC)cc32)cc1	-16.6% (inactive)	–
O=C(OCC(=O)c1cccs1)c1ccc([N+](=O)[O-])o1	-2.33% (inactive)	–
COc1ccccc1CNC(=O)c1ccc(NC(=O)N2CC(C)Sc3ccccc32)cc1 (stereo unspecified)	-13.9% (inactive)	–
Cc1cccc(N(C)C(=O)CS(=O)(=O)c2cccc3nsnc23)c1	-12.6% (inactive)	–
CCc1ccc2ncc3c(-c4ccc(C)cc4)nn(CC(=O)NCc4ccccc4)c3c2c1	-0.631% (inactive)	–
CO/N=C(\C(=O)N[C@@H]1C(=O)N2C(C(=O)O)=C(COC(C)=O)CS[C@H]12)c1csc(N)n1 (stereo in doubt)	–	inactive and 20 µM (active) and 28.2 µM (active)
COc1cc(CN2CC(C)CC(C)C2)cc([N+](=O)[O-])c1O (stereo unspecified)	-17.2% (inactive)	–

Structure (SMILES)	activity change, negative = inhibition	Potency
Cc1cc(C)c(NC(=O)CSc2nc3nccnc3c(=O)n2CCc2c[nH]c3ccccc23)c(C)c1	9.05% (inactive)	–
N#Cc1ccc(OCC(=O)Nc2nc(-c3ccccn3)cs2)cc1	–	22.4 µM (active)
COc1ccc(Cc2nnc(NC(=O)Cc3cccs3)s2)cc1	–	1 µM (active)
CC1CN(C(=O)N2CCC(C(=O)NCc3cccs3)CC2)c2ccccc2O1 (stereo unspecified)	-18.7% (inactive)	–
COc1cc(OC)c(C2C=C(C(=O)O)Nc3ncnn32)cc1OC (stereo unspecified)	1.66% (inactive)	–
CCCN1CN=C(NS(=O)(=O)c2ccc(NC(C)=O)cc2)NC1	-13.5% (inactive)	–
Cc1ccccc1CNC(=O)CSc1nnc(C)c2c(C)n(-c3ccccc3)nc12	-14% (inactive)	–
CC1=NN(c2ccc(Cl)c(C(=O)O)c2)C(=O)/C1=C/c1ccc(-c2ccccc2[N+](=O)[O-])o1	–	20 µM (active)
COc1ccc2cc(-c3nc(Cl)c4c5c(sc4n3)CC(C)CC5)c(=O)oc2c1 (stereo unspecified)	-7.52% (inactive)	–
COc1ccc(OC)c(-c2nc(C(N)=O)c3c(n2)n(-c2ccc4c(c2)OCO4)c(=O)n3C)c1	-0.421% (inactive)	–
CCc1ccc2oc(-c3ccc(NC(=O)c4cc5ccccc5o4)cc3)nc2c1	-4.85% (inactive)	–
O=C(Nc1nnc(S(=O)(=O)N2CCCc3ccccc32)s1)c1cccc(F)c1	–	50.1 µM (active)
O=C(O)CCc1cccnc1	-2.96% (inactive)	–
O=C(NCCc1ccccc1)c1cnc2sc(N3CCCC3)nn2c1=O	-9.25% (inactive)	–
Cc1ccc2nc(SCC(=O)Nc3cccc4ccccc34)nc(=O)n2c1	-0.878% (inactive)	–
CC1=C(C(=O)Nc2ccccc2)C(c2ccc(C)cc2)n2nc(SCc3ccccc3C)nc2N1 (stereo unspecified)	-12.8% (inactive)	–
Cc1csc2nc(COC(=O)c3ccccc3NC(=O)c3ccccc3Cl)cc(=O)n12	-7.27% (inactive)	–
O=C(CC1N=C2c3ccccc3N=C(SCc3cccc(Cl)c3)N2C1=O)NCc1ccc2c(c1)OCO2 (stereo unspecified)	-4.09% (inactive)	–
CCOc1ccc(-c2cc3nc(C4CCN(C(=O)OC(C)(C)C)CC4)c(C(=O)Nc4ccc(C(=O)OC)cc4)cn3n2)cc1	-17.3% (inactive)	–
O=C(N/N=C/c1cccc([N+](=O)[O-])c1)C1CC(=O)N(c2ccc(Br)cc2)C1 (stereo unspecified)	-13.8% (inactive)	–
Cc1ccc(-c2nnc(Nc3cccc(Br)c3)c3ccccc23)cc1S(=O)(=O)NCC1CCCO1 (stereo unspecified)	-4.88% (inactive)	–
Cc1ccc(O)c(/C=N/NC(=O)COc2ccc3c(C)cc(=O)oc3c2)c1	–	50.1 µM (active)
